Sampled rows, rich in hits. Any-hit rate of the full collection: about 3.4%.
miR-122 sensor: miR-122 inhibition in Huh7 cells | AID 602342 | activation (reporter increase), % at 12.5 µM | Huh7 miR-122 Renilla luciferase sensor, 48 h; neutral wells = 0, positive control = 100 | hit rate 0.3% among 340,000;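 active = mean replicate activation score at least 90 and every replicate individually at or above 90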;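 note: higher luciferase means less miR-122 activity so hits act as miR-122 inhibitors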
Wnt bcat act: Wnt/beta-catenin pathway activation; AID 743398; activation, % at 9.35 µM; hit rate 1.2% among 300,000; Wnt/beta-catenin reporter cell assay, activator, plate reader; in the data active = activation above about 30%, passing the limit was not always enough;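 note: 0% = neutral control wells and 100% = positive control wells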
esBAF inh: inhibitors of esBAF chromatin remodeling in mouse ES cells | Bmi1-luciferase knock-in reporter, 24 h; 100% = twice the neutral-well signal | AID 602393 | reporter increase, % at 12.5 µM | hit rate 2% among 350,000; in the data active = activation above about 40%;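 note: 0% = median of the plate's neutral control wells and 100% = double that signal; a rise in the Bmi1 reporter signal indicates esBAF inhibition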
MITF act: increases MITF-driven TRPM1 promoter luciferase signal | SK-MEL-5 TRPM1-promoter luciferase, 24 h; % of positive control, neutral wells = 0 | activation, % at 12.5 µM | hit rate 0.75% among 300,000 | AID 588334;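 active = mean activation of at least 80% with every replicate also reaching 80%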;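 note: 0% = neutral control wells and 100% = parthenolide positive control wells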
Env fusion inh: blocks HIV Env-driven cell-cell fusion; inhibition, % at 12.3 µM; HeLa-JRFL Env/CEM21 cell fusion, luciferase; AID 651610; hit rate 1.1% among 360,000;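 active = mean replicate inhibition score of at least 50 and every replicate individually at or above 50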;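 note: 0% = plate neutral controls and 100% = maraviroc near 300 nM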
Numbers without * were called inactive; [ ] = remark or other dose.

How did O=C(Nc1ncccc1O)c1cc2ccccc2o1 do in these assays?
miR-122 sensor: -7; Wnt bcat act: 55*; esBAF inh: -37; MITF act: 16; Env fusion inh: -31

Results for O=C(Nc1nc2c(ccc3ccccc32)s1)c1ccco1 ?
miR-122 sensor: 51; Wnt bcat act: 38*; esBAF inh: 27; MITF act: 20; Env fusion inh: -137

Results for COC(=O)[C@@H]1[C@@H](CO)[C@@H]2Cn3c(ccc(C4=CCCC4)c3=O)[C@@H]2N1C(=O)C1CCCC1 ?
miR-122 sensor: 3[16.7 µM]; esBAF inh: 1

What do the screens show for `Cc1ccc(S(=O)(=O)N(C)C[C@@H]2Oc3c(NC(=O)c4cnccn4)cccc3C(=O)N([C@H](C)CO)C[C@H]2C)cc1`?
miR-122 sensor: 6[16.7 µM]; esBAF inh: 2; Env fusion inh: -23[16.7 µM]

Results for CN(C)c1nc(OCCNC(=O)COc2ccc(Cl)cc2Cl)nc(N2CCOCC2)n1 ?
miR-122 sensor: 5; Wnt bcat act: -6; esBAF inh: 2; Env fusion inh: 41*

What do the screens show for `CSC1SCC2C(=O)N(C)C(C(C)C)C(=O)OCC(NC(=O)c3cnc4ccccc4n3)C(=O)NC(C)C(=O)N(C)C1C(=O)N(C)C(C(C)C)C(=O)OCC(NC(=O)c1cnc3ccccc3n1)C(=O)NC(C)C(=O)N2C` (configuration not stated)?
miR-122 sensor: 7; Wnt bcat act: -10; Env fusion inh: 84*

How did C[C@H](CO)N1C[C@H](C)[C@@H](CN(C)C(=O)C2CCCCC2)Oc2ncc(C#CC3CCCC3)cc2C1=O do in these assays?
miR-122 sensor: 7[16.7 µM]; esBAF inh: -5; Env fusion inh: 25[16.7 µM]

Results for Cc1cccc(S(=O)(=O)N2C[C@H](O)COC[C@@H]3O[C@@H](CC(=O)Nc4ccc(-c5ccccc5)cc4)CC[C@H]32)c1 ?
miR-122 sensor: 0[16.7 µM]; esBAF inh: -4; Env fusion inh: 19[16.7 µM]

What do the screens show for `c1ccc(-c2csc(N3CCN(c4ccccn4)CC3)n2)cc1`?
Wnt bcat act: inconclusive; esBAF inh: 61*; MITF act: 59; Env fusion inh: -38

How did CCC(CC)C(=O)Nc1ccc([N+](=O)[O-])cn1 do in these assays?
miR-122 sensor: -10; Wnt bcat act: -1; esBAF inh: -3; MITF act: 5; Env fusion inh: 8

Results for O=C(Nc1ccc2c(c1)oc1ccc(S(=O)(=O)N3CCCC3)cc12)C1CC1 ?
miR-122 sensor: 11; esBAF inh: 10; MITF act: -5

How did C[C@H]1CCCCO[C@H](CN(C)C(=O)NC2CCCCC2)[C@@H](C)CN([C@@H](C)CO)C(=O)c2cc(NC(=O)Cc3ccccc3)ccc2O1 do in these assays?
miR-122 sensor: 2[16.7 µM]; esBAF inh: 14; Env fusion inh: 35[16.7 µM]

Results for CCOC(=O)C1(Cc2cccc(OC)c2)CCCN(C(=O)c2cc(C)[nH]n2)C1 (configuration not stated) ?
Wnt bcat act: 11; MITF act: 52; Env fusion inh: -2

Results for CO[C@@H]1CN(C)C(=O)c2cc(NC(=O)Nc3cc(F)ccc3F)ccc2OC[C@H](C)N(C(=O)c2cnccn2)C[C@H]1C ?
esBAF inh: -5

What do the screens show for `C[C@@H]1CN([C@@H](C)CO)C(=O)c2cc(C#CC3CCCCC3)cnc2O[C@@H]1CN(C)S(=O)(=O)c1ccccc1`?
miR-122 sensor: 1[16.7 µM]; esBAF inh: -2; Env fusion inh: 52[16.7 µM]

What do the screens show for `CO[C@@H]1CN(C)C(=O)c2ccc(NS(=O)(=O)c3cn(C)cn3)cc2OC[C@H](C)NC[C@H]1C`?
esBAF inh: -3; Env fusion inh: 19[16.7 µM]

How did O=C1CNC(=S)N1c1nc(-c2ccccc2)cs1 do in these assays?
Wnt bcat act: 50*; MITF act: 88*; Env fusion inh: -57

How did COc1ccc(CNC(=O)CN(Cc2ccc(Cl)cc2)S(=O)(=O)c2ccccc2)cc1 do in these assays?
miR-122 sensor: 3; esBAF inh: 0; MITF act: -6; Env fusion inh: 59*

How did N#CC(=C1CCCC1)c1nc(-c2ccccc2)cs1 do in these assays?
miR-122 sensor: 0; MITF act: 121*

Results for O=C(O)c1ccc(NC(=S)NC(=O)c2ccc3ccccc3c2)cc1 ?
miR-122 sensor: 6; Wnt bcat act: 18; esBAF inh: 41*; MITF act: 2; Env fusion inh: -98

Results for Nc1c(-c2cccs2)cnc2c(-c3ccc(F)cc3)cnn12 ?
Wnt bcat act: 54*; esBAF inh: 2; MITF act: 71; Env fusion inh: -388

Results for COc1cc(/C=C/C(=O)Nc2nc3ccc(S(=O)(=O)NC(C)C)cc3s2)cc(OC)c1OC ?
MITF act: 12; Env fusion inh: -3

Results for CC(C)(C)c1ccc(OC(=O)N2CCOCC2)cc1 ?
miR-122 sensor: -5; Wnt bcat act: 1; esBAF inh: 45*; MITF act: 71; Env fusion inh: -30

What do the screens show for `COC(=O)C1=C(C(=O)OC)[C@]2([C@H]3CCCCN[C@@H](Cc4ccccc4)C(=O)N3Cc3ccccc3)C=C[C@H]1O2`?
Wnt bcat act: -8; esBAF inh: 3; MITF act: -16; Env fusion inh: 65*

How did O=C1C2C3C=CC(C4CC34)C2C(=O)N1/N=C/c1c[nH]c2ccccc12 (configuration not stated) do in these assays?
miR-122 sensor: 0; Wnt bcat act: 11; esBAF inh: 57*; MITF act: -1; Env fusion inh: -72

How did Cc1ccnc(NC(=S)NC(=O)c2cccs2)c1 do in these assays?
miR-122 sensor: 5; Wnt bcat act: 34*; MITF act: 65; Env fusion inh: -178

What do the screens show for `O=C(c1ccc(Cl)c(S(=O)(=O)N2CCCC2)c1)N1CCCCC1`?
miR-122 sensor: 7; Wnt bcat act: 18; MITF act: -5; Env fusion inh: 0

What do the screens show for `COc1ccc(/C=N\Nc2ccc([N+](=O)[O-])cc2)c(C(=O)O)c1OC`?
miR-122 sensor: 2; Wnt bcat act: 1; esBAF inh: -4; MITF act: 8; Env fusion inh: 11

What do the screens show for `OC[C@H]1[C@@H](c2ccc(-c3ccncc3)cc2)[C@@H]2CN(Cc3ccccn3)CCCCN12`?
miR-122 sensor: -1[16.7 µM]

What do the screens show for `CO[C@@H]1CN(C)C(=O)c2ccc(NS(=O)(=O)c3ccccc3)cc2OC[C@H](C)N(C(=O)NC(C)C)C[C@@H]1C`?
miR-122 sensor: 3[16.7 µM]; esBAF inh: -3

How did O=C(Cc1cccs1)NCc1ccc(Cl)cc1Cl do in these assays?
miR-122 sensor: -2; Wnt bcat act: 27; esBAF inh: 66*; Env fusion inh: -39

What do the screens show for `COc1cccc(-c2cnc3c(c2)C(=O)N([C@H](C)CO)C[C@@H](C)[C@H](CN(C)Cc2ccc(C(=O)O)cc2)O3)c1`?
miR-122 sensor: -2[16.7 µM]; esBAF inh: 1; Env fusion inh: 4[16.7 µM]

How did O=C(Nc1ccccc1F)N1C[C@@H]2[C@H](c3ccccc31)[C@@H](CO)N2C(=O)C1CCCC1 do in these assays?
miR-122 sensor: 130*[16.7 µM]; esBAF inh: 23

What do the screens show for `N/C(=N\OC(=O)Cc1cccs1)c1ccc(Cl)cc1`?
miR-122 sensor: 5; Wnt bcat act: 34*; esBAF inh: 81*; MITF act: 79; Env fusion inh: -15

Compound activity (PubChem)
